60 compounds from ChEMBL document CHEMBL1157539, “Thousands of chemical starting points for antimalarial lead identification” (Nature, 2010) can be followed below.

What all share (type): functional
Assay [1] relates to Plasmodium falciparum. Description: GSK_TCMDC: Inhibition of Plasmodium falciparum 3D7 in whole red blood cells, using parasite LDH activity as an index of growth. Test compounds present at 2uM.
Assay [2] relates to Plasmodium falciparum. Description: GSK_TCMDC: Inhibition of Plasmodium falciparum Dd2 in whole red blood cells, using parasite LDH activity as an index of growth. Test compounds present at 2uM.
For assay [3], the system named is HepG2. Nature of the assay: GSK_TCMDC: Percent inhibition of human HepG2 cell line. Test compounds present at 10uM.

A word on the Inhibition: it is the share of the control response that was lost under treatment. Regarding `CCCC1(NC[C@@H](O)[C@H](Cc2ccccc2)NC(=O)c2cc(NCC)cc(N3CCCCS3(=O)=O)c2)CCCC1.Cl`, the Inhibition was 100% in assay [1], 97% in assay [2] and 0% in assay [3].
On the same counts, the results for `Cc1nnsc1C(=O)Nc1cccc(-c2ccc(-c3nc4ccccc4[nH]3)cc2)c1` are 100%, 58% and 48%.
On the same counts, the results for `Cc1cc(OCCCN2CCC(NS(=O)(=O)c3cccc(Br)c3)C2)c2ccccc2n1` (stereo not given) are 86%, 40% and 13%.
Regarding `Cc1ccc(N)cc1-c1nc(NC2CC(C)(C)NC(C)(C)C2)nc2c1ccc(=O)n2-c1c(F)cccc1F`, the Inhibition in assay [1] is given as 98%; in assay [2] it was 1%; in assay [3], 0%.
The matching figures for `Cc1cc(Cl)ccc1N(Cc1ccccc1)c1ccnc(Cl)n1`: 97%, 98% and 16%.
In the case of `C#CCNCc1ccc(-c2cccc(-c3nc4cccc(C)c4[nH]3)c2)cc1.O=C(O)C(F)(F)F`, the Inhibition in assay [1] was found to be 100%; in assay [2] it was 32%; in assay [3] it was 0%.
On the same counts, the results for `CCn1c(-c2nonc2N)nc2c(-c3cccc(Cl)c3)ncc(OCCCNCc3cnc(C)nc3N)c21.O=C(O)C(F)(F)F` are 93%, 48% and 21%.
Consider `Cc1cc(N[C@@H](Cc2ccccc2)C(=O)NC2CCCC2)nc(Nc2ccccc2)n1.O=C(O)C(F)(F)F`, for which the results for the Inhibition in assay [1], in assay [2] and in assay [3] were 100%, 82% and 3%, respectively.
For `O=C(c1ccc(-c2cnc3[nH]cc(-c4ccc(C(=O)N5CCOCC5)cc4)c3c2)cc1)N1CCOCC1`, the Inhibition in assay [1] came to 91%; in assay [2], 0%; in assay [3], 19%.
On the same counts, the results for `CS(=O)(=O)O.FC(F)(F)COc1c(CNCCCCCCNCc2ccc3ccccc3c2OCC(F)(F)F)ccc2ccccc12` are 100%, 79% and 100%.
On the same counts, the results for `CCCCCCN1CCCN(Cc2cccc(NC(=O)c3cc4ccccc4s3)c2)CC1.O=C(O)C(F)(F)F` are 88%, 53% and 31%.
On the same counts, the results for `O=C(O)C(F)(F)F.Oc1ccc(CCNc2nc(NCCCOc3ccccc3-c3cccc(C(F)(F)F)c3)nc(N3CCNCC3)n2)cc1` are 93%, 5% and 24%.
For the compound `Cc1ccc2c(c1)C1(CC(=O)N(CCc3scnc3C)C1=O)C(=O)N2Cc1ccccc1` (stereo not given), the Inhibition is recorded as 83% in assay [1], 73% in assay [2] and 0% in assay [3].
On the same counts, the results for `Cc1cc(Nc2cccc(Cl)c2)nc2ccc(NC(=O)c3ccc(=O)[nH]c3)cc12` are 100%, 23% and 12%.
The matching figures for `CS(=O)(=O)Cc1ccc(Nc2nccc(-c3c(-c4cccc(C(=O)Nc5c(F)cccc5F)c4)nn4ccccc34)n2)cc1`: 96%, 92% and 85%.
Consider `CS(=O)(=O)c1ccc(-c2cnc(N)c(-c3cccc(O)c3)c2)cc1`, for which the Inhibition in assay [1] worked out at 98%; in assay [2] it was 97%; in assay [3], 48%.
For `COC(=O)c1cccc(CNCc2cccc(-c3csc(-c4nc5ccccc5[nH]4)c3)c2)c1.O=C(O)C(F)(F)F`, the Inhibition was found to be 100% in assay [1], 44% in assay [2] and 0% in assay [3].
On the same counts, the results for `COc1ccc(Oc2ccccc2CNCC2CCN(CC3CCCCC3)CC2)cc1.O=C(O)C(F)(F)F` are 85%, 28% and 34%.
On the same counts, the results for `CCOc1cccc(C(=O)Nc2nonc2-c2ccc(OC)c(OC)c2)c1` are 92%, 95% and 11%.
The matching figures for `COc1ccc(CN2CCC(C(=O)Nc3cccc(-c4cccc(Cl)c4)c3)CC2)cc1O`: 91%, 0% and 25%.
For the compound `COc1ccc(C2CC(=O)C3=C(C2)NC(C)=C(C(=O)OC(C)C)C3c2cccc(O)c2)cc1OC` (stereo not given), the Inhibition in assay [1] was determined as 100%; in assay [2] it was 85%; in assay [3], 0%.
On the same counts, the results for `O=C(O)C(F)(F)F.O=S(=O)(c1ccccc1)n1ccc2cc(Nc3ncnc4cc(C#C[C@H]5CCCN5)sc34)ccc21` are 85%, 56% and 50%.
On the same counts, the results for `Cc1cc(N[C@@H](Cc2ccccc2)C(=O)NCCOc2ccccc2)nc(NCCOc2ccccc2)n1.O=C(O)C(F)(F)F` are 98%, 24% and 0%.
The matching figures for `CCc1ccc(NC(=O)c2cccc(CN3CCCN(Cc4ccc(OC)cc4)CC3)c2)cc1.O=C(O)C(F)(F)F`: 97%, 0% and 35%.
In the case of `Cc1cccc2nc(-c3ccc(-c4ccc(CN5CCCCC5CO)cc4)cc3)[nH]c12.O=C(O)C(F)(F)F` (stereo not given), the Inhibition is given as 100% in assay [1], 76% in assay [2] and 32% in assay [3].
The matching figures for `CC(C)Sc1nncc(-c2cnnc(SC(C)C)n2)n1`: 100%, 100% and 0%.
On the same counts, the results for `C=C1C(C(=O)OCC)=CN(CC)c2cc(O[C@@H]3CCN(C(=O)OC(C)(C)C)C3)ccc21` are 97%, 94% and 13%.
In the case of `COc1ccc(NC(=O)c2ccc3[nH]c(-c4ccc(Cl)cc4)cc3c2)cc1OCCN(C)C`, the Inhibition in assay [1] was found to be 100%; in assay [2], 78%; in assay [3], 32%.
The matching figures for `Cc1cc(NC(=O)Nc2cccc(C#N)c2)c2ccccc2n1`: 100%, 82% and 17%.
On the same counts, the results for `FC(F)(F)c1cccc(Nc2nc3nonc3nc2NC2C3CC4CC(C3)CC2C4)c1` (stereo not given) are 100%, 100% and 72%.
`NS(=O)(=O)Cc1cccc(-c2ccnc3ccc(-c4cccc(S(N)(=O)=O)c4)cc23)c1`: the Inhibition came out at 98% in assay [1], 42% in assay [2] and 39% in assay [3].
Take `COc1ccc(C2CCN(CCCNC(=O)c3ccc(NC(=O)c4ccc(Cl)cc4)cc3)CC2)c(OC)c1`: the Inhibition amounted to 99% in assay [1], 58% in assay [2] and 26% in assay [3].
The matching figures for `COc1ccc(CN(C)Cc2cc(C(C)C)c(C)cc2O)cc1F`: 98%, 98% and 1%.
As to `NC1=NC2(CCCCC2)N(OCCCCCCCCNc2nc(N)nc(N)n2)C(N)=N1.O=C(O)C(F)(F)F`, the Inhibition came to 96% in assay [1], 99% in assay [2] and 44% in assay [3].
The matching figures for `O=C(Nc1ccc(Cl)cc1)c1cccc(S(=O)(=O)NC2CCN(CC3CCCCC3)CC2)c1.O=C(O)C(F)(F)F`: 92%, 11% and 67%.
On the same counts, the results for `Cl.O=S(=O)(Nc1cc2c(cc1OCc1ccccc1)CCN(C1CCC1)CC2)c1ccc(-c2ccc(Cl)cc2)cc1` are 92%, 12% and 18%.
On the same counts, the results for `Cn1nc(C(=O)N2CCC(c3[nH]ncc3Cc3ccccc3)CC2)c2ccccc2c1=O` are 95%, 95% and 5%.
Regarding `COc1ccc(-n2ccnc2)cc1CNC1CCN(CC2Cn3c(=O)ccc4ccc(F)c2c43)CC1.O=C(O)C(F)(F)F` (stereo not given), the Inhibition in assay [1] is reported as 99%; in assay [2], 18%; in assay [3] it was 25%.
The matching figures for `Cc1[nH]c(C)c(-c2ccc(-c3ccccc3)nc2)c(=O)c1Br`: 96%, 95% and 0%.
The matching figures for `CC1(C)NC(N)=NC(=N)N1OCc1cc(Cl)c(Cl)cc1CON1C(=N)N=C(N)NC1(C)C`: 98%, 100% and 36%.
The matching figures for `O=C(/C=C/c1ccsc1)N1CCC(CCN2CCC(c3c[nH]c4ccccc34)CC2)CC1`: 88%, 24% and 37%.
For the compound `CC(C)(Oc1c(C2CCN(CCCCNC(=O)c3ccc(-c4ccc(Cl)cc4)cc3)CC2)ccc2c1CCCC2)C(N)=O`, the Inhibition in assay [1] came out at 93%; in assay [2] it was 5%; in assay [3], 100%.
For the compound `Cc1cc(=NN=Cc2ccccc2Cl)c2cccc(C)c2[nH]1`, the Inhibition in assay [1] amounted to 97%; in assay [2], 98%; in assay [3] it was 10%.
The matching figures for `O=[N+]([O-])c1ccc(C(O)P(=O)(c2ccccc2)c2ccccc2)cc1` (stereo not given): 98%, 1% and 1%.
On the same counts, the results for `Cl.c1ccc(Oc2cccc(Nc3ccnc4ccccc34)c2)cc1` are 95%, 14% and 48%.
The matching figures for `O=C(Cc1ccc(NC(=O)c2ccc(O)c(-c3ccc(Cl)c(Cl)c3)c2)cc1)NCCN1CCCCC1`: 95%, 63% and 12%.
In the case of `CN1CCN(CCCN(Cc2cccc(-c3cccc(CNC4CCCC4)c3)c2)C(=O)/C=C/c2ccccc2)CC1.O=C(O)C(F)(F)F`, the Inhibition was determined as 100% in assay [1], 99% in assay [2] and 84% in assay [3].
On the same counts, the results for `Cl.N#Cc1ccc2c(c1)CCN(CCC1CCC(NC(=O)/C=C/c3cccc4ccccc34)CC1)CC2` (stereo not given) are 96%, 12% and 16%.
On the same counts, the results for `FC(F)(F)c1ccc2[nH]c(-c3ccc(-c4cccc(CN5CCN(CCN6CCOCC6)CC5)c4)cc3)nc2c1.O=C(O)C(F)(F)F` are 98%, 77% and 47%.
The matching figures for `N#Cc1cncc(-c2nc3c(N4CCN(c5cnccn5)CC4)cccc3n2CCNCc2ccccc2)c1.O=C(O)C(F)(F)F`: 99%, 31% and 0%.
In the case of `O=C(NCc1cccc2ccccc12)c1ccc(CNC2CCN(Cc3ccccc3)CC2)cc1.O=C(O)C(F)(F)F`, the values for the Inhibition in assay [1], in assay [2] and in assay [3] were 100%, 88% and 15%, respectively.
Regarding `CC(C)OC(=O)c1ccccc1S(N)(=O)=O`, the Inhibition in assay [1] worked out at 97%; in assay [2] it was 0%; in assay [3], 0%.
For the compound `CCc1c(C(=O)NC2CCC(N3CCC(c4ccccc4C)CC3)CC2)[nH]c2ccc(Br)cc12` (stereo not given), the Inhibition in assay [1] was found to be 100%; in assay [2], 99%; in assay [3] it was 81%.
Consider `CCOc1cc2ccccc2cc1CNCCCCCCNCc1cc2ccccc2cc1OCC.CS(=O)(=O)O`, for which the Inhibition in assay [1] amounted to 100%; in assay [2] it was 76%; in assay [3], 99%.
On the same counts, the results for `Cl.O=c1cc(NCCCCNCc2ccc(Br)c(Br)c2)[nH]c2ccccc12` are 98%, 14% and 13%.
For the compound `Cc1nc(C)c(-c2ccc(Cl)cc2Cl)c(O)c1Br`, the Inhibition was 87% in assay [1], 57% in assay [2] and 3% in assay [3].
The matching figures for `O=C(NC1CCN(c2ccnc3ccccc23)C1)c1ccc(OC(F)(F)F)cc1.O=C(O)C(F)(F)F` (stereo not given): 89%, 68% and 35%.
On the same counts, the results for `CCn1ccc2c(N3CCCCS3(=O)=O)cc(C(=O)N[C@@H](Cc3ccccc3)[C@H](O)CNC(C)(C)c3cccc(C(F)(F)F)c3)cc21` are 97%, 98% and 6%.
The matching figures for `CCCCCCN1CCCN(Cc2cccc(C(=O)Nc3ccc(C(C)(C)C)cc3)c2)CC1.O=C(O)C(F)(F)F`: 93%, 23% and 41%.
For the compound `CCNC(=O)N[C@@H]1CN[C@@H](C#Cc2cc3c(Nc4ccc(OCc5cccc(F)c5)c(Cl)c4)ncnc3s2)C1`, the results for the Inhibition in assay [1], in assay [2] and in assay [3] were 85%, 27% and 0%, respectively.
